# According to PubChem BioAssay (NCI):
# The panel holds about 83,000 compounds, 20% with a hit somewhere; the sample as a whole holds those more often.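 Single-concentration screen, 48 h exposure, 96-well plates. Endpoint: percent growth. Below 10 = active.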 A number with no mark means an inactive call. The source made the active and inactive calls.
# Test system: CCRF-CEM leukemia
# Test: NCI-60 one-dose screen, 48 h (100 = growth as untreated, 0 = no growth, -100 = all killed)
# Settings: 10 µM unless noted
row,SMILES,growth
1,C=C1C(=O)O[C@H]2[C@H]1CC/C(COC(=O)c1cc3cc(OC)ccc3[nH]1)=C\CC[C@@]1(C)O[C@@H]21,-21% (active)
2,CC[C@]1(O)C[C@@H]2CN(CCc3c([nH]c4ccccc34)[C@@](C(=O)OC)(c3cc4c(cc3OC)N(C)[C@H]3[C@@](O)(C(N)=O)[C@H](O)[C@]5(CC)[C@@H]6C[C@@H]6CN6CC[C@]43[C@@H]65)C2)C1,17.7%
3,Cc1nn(-c2ccc(F)cc2)c2ncnc(Nc3ccc(NC(=O)Nc4ccc(Cl)c(C(F)(F)F)c4)cc3)c12,28.9%
4,CC(=O)O[C@H]1[C@@H]2OC(=O)C(CSc3ccccc3)[C@@H]2C[C@H]2O[C@]2(C)CC/C=C(\C)CCC[C@@H]1C (stereo partly drawn),52.4%
5,C#CCOc1ccc2ncnc(N3CCC(NC(=O)CCl)CC3)c2c1,39.8% [8.25 µM]
6,CCC(=O)c1ccc(Cl)s1,101%
7,COc1ccc(S(=O)(=O)N2CC3(COC3)C2)cc1NC(=O)c1[nH]c(C)c2c1CCCCC2=O,72.5%
8,O=C1/C(=C/c2ccc3c(c2)OCO3)SC(=S)N1CCc1ccc(O)cc1,56.7%
9,Oc1ccccc1-c1nnc(CNc2ccc(Cl)cc2)o1,11.8%
10,Cc1ccc(OC(=O)c2ccc(Cl)cc2)cc1,55.9%
11,O=C(CCCCC(=O)N/N=C\c1ccccc1O)N/N=C\c1ccccc1O,18.1%
12,Cc1ccc(NC(=O)/C=C/c2ccccc2)c(C(N)=O)c1,7.23% (active)
13,CN1CCN(CCCOc2cccc3nc(Nc4ccc(Cl)c(F)c4)ccc23)CC1,19.3%
